Each structure is given as a SMILES string. Unmarked numbers belong to inactive results. Inconclusive results are not listed. Activity calls are given as the source filed them. Unless noted, calls come from the whole dose curve; as a rule, active = well fitted curve in either direction with a large enough effect (not every such curve was filed as active); inconclusive = small, poorly fitted or top-dose-only effect, or another doubt; inactive = flat fitted curve, though single readings scatter.

Test [1] can be described thus: NFAT Signaling Pathway (AID 444).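 Note: carbachol stimulus at about its EC50 of 1 µM final; % is set by controls: 0 for no effect and ±100 for the full control effect.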 Conditions: Jurkat NFAT-bla M1, carbachol, beta-lactamase ratio, 5 h; at 17.2 µM (top of the series) unless noted. The method in brief: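 Jurkat cells carrying an NFAT-driven β-lactamase reporter and co-transfected muscarinic M1 receptor were treated with compound plus carbachol (1 uM final, an EC50 level) for 5 h at 37 °C. CCF4 loading followed for 1 h at RT; 460/530 nm ratio gave %activity.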

Test [2] has as its target Glucocorticoid receptor (Homo sapiens) (UniProt P04150). The test can be described thus: GR-GFP Redistribution (AID 450;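 active = compounds whose dose series gives a full or clear partial fitted curve of increased nuclear translocation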; note: potency is the fitted concentration of half-maximal effect).
A short description of test [3]: Stat Signaling Pathway (AID 446).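 Note: ME-180 cervical cancer cells given 40 pM IL-6 alongside compound; SIE-controlled beta-lactamase reporter measured as 460/530 nm FRET emission ratio; % is set by controls: 0 for no effect and ±100 for the full control effect.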 The conditions noted are these: ME-180 SIE beta-lactamase reporter, IL-6 stimulated, 5 h; at 17.2 µM (top of the series) unless noted. In short, it runs like this:
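Reporter line: ME-180 cervical carcinoma, SIE-beta-lactamase. Treatment: compound with 40 pM IL-6, 5 hrs, 37 C, in low-serum OPTI-MEM with 10 mM HEPES pH 7.3. Detection: 460/530 nm fluorescence.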

A short description of test [4]: qHTS Assay for Identification of Small Molecule Agonists for Hypoxia Response Element Signaling Pathway (AID 914; active = well fitted activation curve with a large enough effect in the signal ratio, with a control signal flat, not every such curve was filed as active; the % refers to the signal ratio; note: % of control where 0% means no effect). The conditions noted are these: ME-180 (cervical carcinoma) HRE-bla reporter, beta-lactamase ratio, CoCl2, 17 h; activation: active compounds read high. The method in brief:
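ME-180 cells carrying an HRE-driven beta-lactamase reporter were treated with compounds in a titration series plus an EC50 level of CoCl2 for 17 h at 37 degrees Celsius; CCF4 readout as the 460nm/530nm ratio gave AC50 values.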
Background: Quantitative high-throughput screening tests each substance at several concentrations.

Glucocorticoid receptor (Homo sapiens), sequence (P04150 whole entry, looked up): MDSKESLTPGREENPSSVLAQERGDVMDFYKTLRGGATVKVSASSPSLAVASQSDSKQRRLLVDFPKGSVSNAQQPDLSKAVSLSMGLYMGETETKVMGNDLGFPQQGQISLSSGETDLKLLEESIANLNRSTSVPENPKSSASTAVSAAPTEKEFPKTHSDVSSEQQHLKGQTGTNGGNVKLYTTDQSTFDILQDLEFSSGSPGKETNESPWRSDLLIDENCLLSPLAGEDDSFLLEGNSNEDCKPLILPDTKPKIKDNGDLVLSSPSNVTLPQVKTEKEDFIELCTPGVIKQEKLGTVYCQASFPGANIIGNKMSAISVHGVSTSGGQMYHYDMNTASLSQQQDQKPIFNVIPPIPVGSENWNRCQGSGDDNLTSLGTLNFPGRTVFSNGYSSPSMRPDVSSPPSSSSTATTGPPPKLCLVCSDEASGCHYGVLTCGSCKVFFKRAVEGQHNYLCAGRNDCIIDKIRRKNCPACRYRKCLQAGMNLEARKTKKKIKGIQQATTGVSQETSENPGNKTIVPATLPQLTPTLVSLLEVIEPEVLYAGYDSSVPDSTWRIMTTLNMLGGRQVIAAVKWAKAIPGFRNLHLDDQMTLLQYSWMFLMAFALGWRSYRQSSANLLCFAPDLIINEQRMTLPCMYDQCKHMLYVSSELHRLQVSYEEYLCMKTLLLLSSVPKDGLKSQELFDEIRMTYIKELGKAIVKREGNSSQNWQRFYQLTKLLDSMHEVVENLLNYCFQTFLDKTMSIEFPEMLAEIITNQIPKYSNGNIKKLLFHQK

For the compound `Cc1c(NC(=O)c2coc(=O)c(Br)c2)c(=O)n(-c2ccccc2)n1C`, the activity change, negative = inhibition in test [1] is -128% (active). Further, the Potency in test [2] was above 20.6 µM. On the same counts, the results for `O=C(COc1ccccc1)Nc1ccc(-c2nnc(-c3ccco3)o2)cc1` are 7.57% and above 20.6 µM.

On to `COC(=O)c1ccc(Cn2cnc3c(sc4nc(N5CCOCC5)c5c(c43)CCCC5)c2=O)o1`, for which the activity, negative = inhibition in test [3] was -11.4%. Besides, the Potency in test [2] was above 20.6 µM. In the case of `O=C(COc1ccc(-c2nnc(N3CCCCC3)c3ccccc23)cc1)N1CCCCC1`, in test [1], the activity change, negative = inhibition is -4.72%. Moreover, the Potency in test [2] is above 20.6 µM. The matching figures for `CSc1nc(N)c(C#N)c(-c2ccccc2Cl)c1C#N`: 19.4% and above 20.6 µM.

For the compound `COC(=O)CC1=C(C(=O)OC)C(c2ccncc2)C(C#N)=C(N)O1` (centres undefined), the activity, negative = inhibition in test [3] was 0.288%. In addition, the Potency in test [2] is above 20.6 µM. `CCOC(=O)CSc1nc(N)c(C(=O)Nc2ccc(N(C)C)cc2)s1`: the activity change, negative = inhibition in test [1] was 0.0938%. In addition, the Potency in test [2] was above 20.6 µM. The matching figures for `COc1cc2nc(-c3ccccc3)nc(N3CCCC3)c2cc1OC`: -11.3% and above 20.6 µM. Regarding `O=C(c1ccccc1)C(CCC(CN1CCOCC1)C(=O)c1ccccc1)CN1CCOCC1` (centres undefined), in test [3], the activity, negative = inhibition is -25.4%. Regarding `CN(Cc1ccccc1)c1ncnc2ccc(Br)cc12`, in test [1], the activity change, negative = inhibition was -9.63%. For the same compound, the Potency in test [2] was above 20.6 µM. On the same counts, the results for `COc1ccccc1C(=O)NC(=Nc1nc2ccccc2o1)NC(=O)c1ccccc1OC` are -110% (active) and above 20.6 µM.

Consider `CCCOc1cccc(CN2CCCCC2c2cccnc2)c1` (centres undefined), for which the activity, negative = inhibition in test [3] is 0.49%. In test [2], the Potency is above 20.6 µM. In the case of `COc1ccc(C(=O)CSC2=C(C#N)C3(CCCCC3)C(C#N)=C(N)N2)cc1`, in test [1], the activity change, negative = inhibition was 14.6%. Besides, in test [2], the Potency was above 20.6 µM. For `CCCCNC(=O)c1c(N)n(/N=C/c2cccnc2)c2nc3ccccc3nc12`, the activity, negative = inhibition in test [3] was 16.8%. Further, the Potency in test [2] is above 20.6 µM.

As for `COc1ccc(-c2nnc3sc(-c4ccccc4OC)nn23)cc1`, the activity change, negative = inhibition in test [1] is -23.6%. The Potency in test [2] is above 20.6 µM. `COC(=O)c1cccc(Nc2cc(C)nc(-c3ccccc3O)n2)c1`: the activity, negative = inhibition in test [3] is -15.1%. Further, the Potency in test [2] is above 20.6 µM. For the compound `Cc1ccc(NC(=O)CSC2=C(C#N)C(c3ccc4c(c3)OCO4)CC(=O)N2)cc1C` (centres undefined), the activity change, negative = inhibition in test [1] is -0.339%. Also, the Potency in test [2] is above 20.6 µM. As for `CCCc1cc(NCCCCO)n2c(nc3ccccc32)c1C#N`, in test [3], the activity, negative = inhibition was -4.18%. For the same compound, in test [2], the Potency was above 20.6 µM.

Regarding `C#CCSC1=C(C#N)C(c2cccs2)C(C(=O)OCC)=C(C)N1` (centres undefined), the activity change, negative = inhibition in test [1] is -26.3%. The Potency in test [2] was above 20.6 µM. On the same counts, the results for `COc1cccc(OCCN2CCN(c3ncnc4c3cnn4-c3ccccc3)CC2)c1` are -29.6% and above 20.6 µM. With `COc1ccc(-c2nn3c(COc4ccccc4)nnc3s2)cc1OC`, in test [1], the activity change, negative = inhibition is 6.83%. Further, in test [2], the Potency is above 20.6 µM. Besides, in test [4], the activation was -19.3%. For the compound `CCCCNc1c(CN)cnc2cc(Cl)ccc12`, the activity, negative = inhibition in test [3] is -10.8% [at 7.69 µM]. For `CCCOc1ccc(Cl)cc1CN1CCOCC1`, the activity, negative = inhibition in test [3] is 8.53%. Also, the Potency in test [2] was above 20.6 µM. Consider `Cc1cc(N2C(=O)C(=O)/C(=C(/O)c3ccc(F)cc3)C2c2ccc(F)cc2)no1` (centres undefined), for which the activity, negative = inhibition in test [3] was -24.4%. Also, the Potency in test [2] is above 20.6 µM. The matching figures for `CCOC(=O)c1[nH]c2ccc(Br)cc2c1NC(=O)CCN1CCC(C(=O)OCC)CC1`: -11% and above 20.6 µM.

(Values after PubChem BioAssay (NCATS).)
